# Results reported in PubChem BioAssay (NCI).
# Compounds without any hit were thinned out: in the full panel of roughly 83,000, 20% have a hit.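 In brief: 96-well plates, 48 h treatment, single concentration, percent growth endpoint.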 Activity calls are given as the source filed them. How the source made its calls: active means growth percent below 10; inactive means the rest.
# Tested on: U251 CNS
# Test: NCI-60 one-dose screen, 48 h (100 = growth as untreated, 0 = no growth, -100 = all killed)
# Conditions: 10 µM
row,Compound,growth
1,CN(C)c1cccc2c(S(=O)(=O)Nc3cccc(-c4csc(NC(=O)CCCCCN5CCN(c6cc7c(cc6F)C(=O)N(C6CCC(=O)NC6=O)C7=O)CC5)n4)c3)cccc12 (configuration not stated),94.4% (inactive)
2,CC(=C(c1ccc(OCCN2CCCCC2)cc1)c1ccc(OCCN2CCCCC2)cc1)c1ccccc1,1.29% (active)
3,CC[C@@]1(O)C(=O)OCc2c1cc1n(c2=O)Cc2c-1nc1cc(F)c(C)c3c1c2[C@@H](N)CC3,-42.1% (active)
4,O=C(Cn1cc(CSc2nnc3oc4ccccc4n23)nn1)Nc1cccc(Cl)c1,70.6% (inactive)
5,C=C(C)[C@@H]1CC[C@]2(C(=O)OC)CC[C@]3(C)[C@H](CC[C@@H]4[C@@]5(C)CC[C@H](N)C(C)(C)[C@@H]5CC[C@]43C)[C@@H]12,-85.4% (active)
6,COc1ccc(-c2nc(S(=O)(=O)c3ccc(C)cc3)c(S(C)(=O)=O)o2)cc1,-90.3% (active)
7,CCN1CCN(c2ccc(NC(=O)Nc3ccc(-c4cc(C(=O)NC(C)C)c5ncccc5n4)cc3)cc2C(F)(F)F)CC1,-89.5% (active)
8,C=C[C@H]1[C@H](O[C@@H]2OC(CO)[C@@H](O)[C@H](O)C2OC(=O)c2c(O)cc(O)cc2-c2cccc(O)c2)OC=C2C(=O)OCC[C@H]21 (some centres not stated),104% (inactive)
9,COc1ccc(C(C)=C(c2ccc(OCCCN(C)C)cc2)c2ccc(OCCCN(C)C)cc2)cc1,-97.5% (active)
10,CC1(C)CC[C@]23CC[C@]4(C)[C@H](CC[C@@H]5[C@@]6(C)CC[C@H](N)C(C)(C)[C@@H]6CC[C@]54C)[C@H]2[C@H]1OC3=O,-88.9% (active)
11,CCN1CCN(c2ccc(NC(=O)Nc3ccc(-c4cc(C(=O)NC)c5ncccc5n4)cc3)cc2C(F)(F)F)CC1,-96.3% (active)
12,COc1ccc2[nH]c(O)c(N=NC(=O)c3cc(-c4ccc(C)cc4)nc4ccccc34)c2c1,88.5% (inactive)
13,O=C(Cn1cc(CSc2nnc3oc4ccccc4n23)nn1)Nc1ccc(Br)cc1,54.3% (inactive)
14,CN1CCN(c2ccc(Nc3nc(N4CCN(S(=O)(=O)c5ccc(F)cc5)CC4)c4sccc4n3)cc2)CC1,-98.5% (active)
15,COc1ccccc1NCc1ccc(CO)n1-c1ccc(C)cc1,96.1% (inactive)
16,CC(=C(c1ccc(OCCCN(C)C)cc1)c1ccc(OCCCN(C)C)cc1)c1ccccc1,-86.1% (active)
17,CN1CCN(c2ccc(Nc3nc(NCCCNC(=O)c4ccccc4)c4sccc4n3)cc2)CC1,22.8% (inactive)
18,CCCCCc1ccc(S(=O)(=O)N(C(C)=O)c2cc(-c3csc(N(C)C(C)=O)n3)ccc2N2CCN(C)CC2)cc1,-36.2% (active)
19,C=C1CC[C@H](C(=C)C)[C@H]2C=C(C)C(=O)C3=C(C(=O)[C@@](C)(O)C3)[C@H]12,-95.9% (active)
20,CC(=O)Nc1nc(-c2ccc(N3CCN(C)CC3)c(NS(=O)(=O)c3cccc4c(N(C)C)cccc34)c2)cs1,28.1% (inactive)
21,CNC(=O)c1cccc(N2CCc3c2ccc(NC(=O)Nc2ccc(N4CCN(C)CC4)c(C(F)(F)F)c2)c3F)c1,-92.1% (active)
22,CN1CCN(c2ccc(Nc3nc(N4CCN(S(=O)(=O)c5ccc(Cl)cc5)CC4)c4sccc4n3)cc2)CC1,-85.2% (active)
23,CC1(C)CC[C@]2(C(=O)NCCCNCCCCNCCCN)CC[C@]3(C)C(=CC[C@@H]4[C@@]5(C)Cc6c([nH]c7ccccc67)C(C)(C)[C@@H]5CC[C@]43C)[C@H]2C1,89.5% (inactive)
24,C=CC(=O)Nc1nc(-c2cccc(NS(=O)(=O)c3cccc4c(N(C)C)cccc34)c2)cs1,-59% (active)
25,COC1CC(Cn2cc(COc3ccc4ccc(=O)oc4c3)nn2)C(OCc2ccccc2)C(OCc2ccccc2)C1OCc1ccccc1 (configuration not stated),100% (inactive)

# Tested on: PC-3 prostate
# Test: as above
# Conditions: 10 µM
row,Compound,growth
1,Cc1ccc(C(=O)NCCCNc2nc(Nc3ccc(N4CCN(C)CC4)cc3)nc3ccsc23)cc1,37.9% (inactive)
2,O=C(c1ccc(-n2c(=O)[nH]c3ccccc3c2=O)cc1)N1CCOCC1,103% (inactive)
3,O=S(=O)(c1ccc(Cl)cc1)c1nc(-c2ccccc2)oc1S(=O)(=O)c1ccc(Cl)cc1,103% (inactive)
4,Cc1ccc(C(C)C)cc1NC(=O)c1ccccc1N(C)C,73.7% (inactive)
5,COc1ccc2[nH]c(O)c(N=NC(=O)COc3ccc(NC(=O)Nc4ccc(Cl)c(Cl)c4)cc3)c2c1,-33.4% (active)
6,COc1cccc(-c2nn(-c3ccccc3)cc2-c2ccnc(NCCCNC(=O)Nc3ccc(F)cc3)c2)c1,3.99% (active)
7,CN1CCN(c2ccc(Nc3nc(NCCCNC(=O)c4ccc(F)cc4)c4sccc4n3)cc2)CC1,50.9% (inactive)
8,CC1(C)CC[C@]2(C(=O)Nc3ccccc3)CC[C@]3(C)C(=CC[C@@H]4[C@@]5(C)CC[C@H](N)C(C)(C)[C@@H]5CC[C@]43C)[C@H]2C1,75.8% (inactive)
9,C[C@H]1[C@H](C)CC[C@]2(COC(=O)CCC(=O)NCC#CCN3CCNCC3)CC[C@]3(C)C(=CC[C@@H]4[C@@]5(C)CCCNC(C)(C)[C@@H]5CC[C@]43C)[C@H]12,17.8% (inactive)
10,O=C(Nc1ccncc1)c1ccc(-n2c(=O)[nH]c3ccccc3c2=O)cc1,92.4% (inactive)
11,Cc1ccc(C(C)C)cc1NC(=O)c1ccccc1O,33.4% (inactive)
12,CCCS(=O)(=O)c1oc(-c2ccc(F)cc2)nc1S(=O)(=O)c1ccc(F)cc1,80.7% (inactive)
13,CN(C)c1cccc2c(S(=O)(=O)Nc3cccc(-c4csc(NC(=O)CCCCCN5CCN(c6cc7c(cc6F)C(=O)N(C6CCC(=O)NC6=O)C7=O)CC5)n4)c3)cccc12 (configuration not stated),78.5% (inactive)
14,CC(=C(c1ccc(OCCN2CCCCC2)cc1)c1ccc(OCCN2CCCCC2)cc1)c1ccccc1,47.5% (inactive)
15,CC[C@@]1(O)C(=O)OCc2c1cc1n(c2=O)Cc2c-1nc1cc(F)c(C)c3c1c2[C@@H](N)CC3,22.5% (inactive)
16,O=C(Cn1cc(CSc2nnc3oc4ccccc4n23)nn1)Nc1cccc(Cl)c1,50.4% (inactive)
17,C=C(C)[C@@H]1CC[C@]2(C(=O)OC)CC[C@]3(C)[C@H](CC[C@@H]4[C@@]5(C)CC[C@H](N)C(C)(C)[C@@H]5CC[C@]43C)[C@@H]12,-28.2% (active)
18,COc1ccc(-c2nc(S(=O)(=O)c3ccc(C)cc3)c(S(C)(=O)=O)o2)cc1,20.8% (inactive)
19,CCN1CCN(c2ccc(NC(=O)Nc3ccc(-c4cc(C(=O)NC(C)C)c5ncccc5n4)cc3)cc2C(F)(F)F)CC1,-55.3% (active)

row,Compound,growth
1,C=C[C@H]1[C@H](O[C@@H]2OC(CO)[C@@H](O)[C@H](O)C2OC(=O)c2c(O)cc(O)cc2-c2cccc(O)c2)OC=C2C(=O)OCC[C@H]21 (some centres not stated),103% (inactive)
2,COc1ccc(C(C)=C(c2ccc(OCCCN(C)C)cc2)c2ccc(OCCCN(C)C)cc2)cc1,-82.3% (active)
3,CC1(C)CC[C@]23CC[C@]4(C)[C@H](CC[C@@H]5[C@@]6(C)CC[C@H](N)C(C)(C)[C@@H]6CC[C@]54C)[C@H]2[C@H]1OC3=O,-57.5% (active)
4,CCN1CCN(c2ccc(NC(=O)Nc3ccc(-c4cc(C(=O)NC)c5ncccc5n4)cc3)cc2C(F)(F)F)CC1,-77.9% (active)
5,COc1ccc2[nH]c(O)c(N=NC(=O)c3cc(-c4ccc(C)cc4)nc4ccccc34)c2c1,93.6% (inactive)
6,O=C(Cn1cc(CSc2nnc3oc4ccccc4n23)nn1)Nc1ccc(Br)cc1,80% (inactive)
7,CN1CCN(c2ccc(Nc3nc(N4CCN(S(=O)(=O)c5ccc(F)cc5)CC4)c4sccc4n3)cc2)CC1,-18.4% (active)
8,COc1ccccc1NCc1ccc(CO)n1-c1ccc(C)cc1,80.2% (inactive)
9,CC(=C(c1ccc(OCCCN(C)C)cc1)c1ccc(OCCCN(C)C)cc1)c1ccccc1,-74.2% (active)
10,CN1CCN(c2ccc(Nc3nc(NCCCNC(=O)c4ccccc4)c4sccc4n3)cc2)CC1,56.8% (inactive)
11,CCCCCc1ccc(S(=O)(=O)N(C(C)=O)c2cc(-c3csc(N(C)C(C)=O)n3)ccc2N2CCN(C)CC2)cc1,26.5% (inactive)
12,C=C1CC[C@H](C(=C)C)[C@H]2C=C(C)C(=O)C3=C(C(=O)[C@@](C)(O)C3)[C@H]12,-73.2% (active)
13,CC(=O)Nc1nc(-c2ccc(N3CCN(C)CC3)c(NS(=O)(=O)c3cccc4c(N(C)C)cccc34)c2)cs1,48.7% (inactive)
14,CNC(=O)c1cccc(N2CCc3c2ccc(NC(=O)Nc2ccc(N4CCN(C)CC4)c(C(F)(F)F)c2)c3F)c1,-51.8% (active)
15,CN1CCN(c2ccc(Nc3nc(N4CCN(S(=O)(=O)c5ccc(Cl)cc5)CC4)c4sccc4n3)cc2)CC1,28.5% (inactive)
16,CC1(C)CC[C@]2(C(=O)NCCCNCCCCNCCCN)CC[C@]3(C)C(=CC[C@@H]4[C@@]5(C)Cc6c([nH]c7ccccc67)C(C)(C)[C@@H]5CC[C@]43C)[C@H]2C1,65.8% (inactive)
17,C=CC(=O)Nc1nc(-c2cccc(NS(=O)(=O)c3cccc4c(N(C)C)cccc34)c2)cs1,-26% (active)
18,COC1CC(Cn2cc(COc3ccc4ccc(=O)oc4c3)nn2)C(OCc2ccccc2)C(OCc2ccccc2)C1OCc1ccccc1 (configuration not stated),92.7% (inactive)
